# What was measured:
# Assay in all cases: PBM binding z-score (relative to random genomic background probes); higher = stronger binding; sequences stand for … in GC…GCGATTGACAGCGTAGAATGAAGG
# [1] = system: PPARg:RXRa DBDmut IVT, anti-RXR (DBD mutation: RXRa K156A/R161A, NR concentration 270 nM, RXRa partner concentration 90 nM)
# Procedure, shortened: (§1)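 On custom Agilent 4×180K arrays, double-stranded probes with 34-nt variable regions carried direct-repeat seeds, single-nucleotide variants, half-site ablations or random human genomic background. Ligand-free nuclear receptor dimers were applied for 1 h, and binding was read with antibodies against each partner (one per run). Binding z-scores come from regression-normalized fluorescence, with the random background probes as reference.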
# [2] = system: PPARg:RXRa IVT, anti-PPARg (NR concentration 270 nM, RXRa partner concentration 90 nM)
# Procedure, shortened: as §1
# [3] = system: PPARg DBDmut:RXRa IVT, anti-PPARg (DBD mutation: PPARg1 K132A/R137A, NR concentration 270 nM, RXRa partner concentration 90 nM)
# Procedure, shortened: as §1
# [4] = system: PPARg DBDmut IVT, anti-PPARg (DBD mutation: PPARg1 K132A/R137A, NR concentration 270 nM)
# Procedure, shortened: as §1
# [5] = system: PPARg homodimer (NR concentration 180 nM)
# Procedure, shortened: as §1
# [6] = system: PXR:RXRa (NR concentration 270 nM, RXRa partner concentration 90 nM)
# Procedure, shortened: as §1
# [7] = system: PXR homodimer (NR concentration 270 nM)
# Procedure, shortened: as §1
# [8] = system: RARa:RXR (NR concentration 270 nM, RXRa partner concentration 90 nM)
# Procedure, shortened: as §1
# [9] = system: RARa homodimer (NR concentration 270 nM)
# Procedure, shortened: as §1
# [10] = system: RARb:RXRa (NR concentration 270 nM, RXRa partner concentration 90 nM)
# Procedure, shortened: as §1
Sequence,PBM binding z-score [1],PBM binding z-score [2],PBM binding z-score [3],PBM binding z-score [4],PBM binding z-score [5],PBM binding z-score [6],PBM binding z-score [7],PBM binding z-score [8],PBM binding z-score [9],PBM binding z-score [10]
CGAACGAGGGCATGAGTTGATTGCAAATGCCGAT,2.89,1.87,-0.365,-0.273,0.304,0.676,0.4,0.51,-0.117,1.96
TGAATGAGTTTAAAGATCAGGGAACGTGGCGTCG,-0.728,-0.0345,0.667,-0.281,0.122,0.802,0.782,0.485,0.41,0.682
CTAACTAGGTCAGAACAGGACAGTGAAGGATGAT,7.81,7.46,1.78,0.779,1.28,0.958,0.15,0.805,0.43,2.94
TAGCCTAGGTCATGGGGCCAGTATAGTACGCATC,1.84,3.72,0.968,-0.401,3.22,2.19,-0.641,3.54,0.443,3.94
TCAGACAGGTGTAGGTAACTCAGGTACGCAGTCG,2.33,0.315,0.327,-0.523,0.265,0.373,0.461,0.495,0.784,0.406
GCGACTGGGGCATAGCAGGTTACCATAAGGTTGG,3.87,2.96,-0.728,-0.706,-0.174,0.0194,-0.519,0.4,-0.975,0.81
TCTATTAGTTGAAGGGCAACCCACGAGTCCGTTT,2.65,0.706,0.623,0.929,1.43,1.02,1.09,0.823,1.21,1.65
GCGACTGGGTCAAAGCAGGTTACCATAAGGTTGG,5.8,6.15,0.18,0.407,1.75,3.55,-0.492,3.29,-0.492,3.19
TAGCCTAGGTCATGTGGGCCAGTATAGTGTCGGC,1.81,3.41,-0.502,-0.513,0.832,1.47,-0.447,2.33,-0.278,3.81
GATGCTAGGTCAACTGATGGTCAGCTAAAGCTCG,3.82,3.75,-0.0408,-0.329,1.48,1.45,-0.415,2.58,-0.157,4.11
ATATGTAGGTTACATCCGGGTCATACAGGCTATG,7.27,7.54,4.07,3.35,3.84,3.46,1.19,4.26,0.627,2.41
ATAATGAGGTTATTAAGATCAGGGAATTGCGGTC,3.45,3.21,1.46,0.952,1.12,1.58,0.876,1.76,0.951,1.47
CCTTACGGGTCACGATGTTATAGCACGACGAGCG,3.85,4.86,0.952,0.0806,2.01,3.41,0.295,4.22,0.866,4.39
ATCTCTAGGTCAAGTTCAGTGAAAGATCGATAGA,6.76,6.5,2.13,1.61,2.41,3.45,2.13,3.16,1.74,4.55
ATCGAAAGGTCGTGAGGTGAGTAAACAGAAAGGC,0.111,2.34,1.06,0.746,1.39,2.84,0.0266,4.08,0.931,3.94
TCTTGTAGATCAAAGGTTAAGAAAGCCGAAGCCT,2.11,3.55,0.0229,0.863,1.18,2.02,-0.0145,3.24,0.581,1.85
ATCTGTAGGTTAGCTGGGGTCATTCAGACTAGGC,2.69,2.92,1.42,1.67,2.28,6.74,4.22,6.24,1.28,3.19
GCAGACAGCTGAAACGCAGGTAACTCAGGGTGGC,-0.593,-0.619,-0.401,-0.834,-1.24,-0.942,-0.526,-0.648,-0.637,-0.402
CGTCCAAGGTCATAGGAGGTGAGTGAAGACAGAT,2.78,4.36,0.426,0.754,2.6,4.84,1.4,4.65,0.644,5.24
ATATGTAGGTTAGCTGGGGACATTCAGACTAGGC,6.96,6.07,2.18,1.88,1.9,2.92,0.356,1.71,1.2,1.22
CCGCCTGGGGCATAAGGTTACCATAAGCCAGCCC,-0.446,-0.147,-2.09,-2.48,0.35,0.37,-0.511,1.52,-0.89,1.68
TAGCCTAGGTGATTCAGGGGCCAGTATAGAAAGC,0.201,0.666,-0.281,0.314,-0.16,-0.295,-0.446,0.184,-0.571,0.516

Sequence,PBM binding z-score [1],PBM binding z-score [2],PBM binding z-score [3],PBM binding z-score [4],PBM binding z-score [5],PBM binding z-score [6],PBM binding z-score [7],PBM binding z-score [8],PBM binding z-score [9],PBM binding z-score [10]
CGTCCAAGGTCAATGCTAGGTCAGCGAAAGCATT,3.48,4.11,0.86,0.428,7.14,4.98,1.31,6.26,1.36,5.17
CCTAGTTGGTCAGGAGTTCACACACCGGATATGA,1.01,1.1,0.396,0.284,2.47,3.66,3.68,2.36,1.42,2.39
GCTATTAGATGAAAGGGCAACCGAATGATTCTCG,0.363,1.35,0.246,0.212,0.834,0.424,-0.122,0.795,0.15,1.94
CGAACTAGATCATCCAGGACAGTGAATACATTGA,2.02,1.22,0.762,0.684,0.315,-0.222,0.306,0.105,1.19,-0.2
TTGAGTAGGTTAGGGGCATTCAGAATGGCGTCGA,3.21,2.8,0.225,0.781,1.61,0.703,1.3,0.894,1.42,1.42
GCGACTGGCGCATCAGCAGGTTACCATAACTTAA,-0.575,-0.748,-1.28,-1.31,-0.552,-0.518,-0.619,-0.34,-0.992,-1.03
ACAACGAGGGCAATGAGTTGATAGCACGGGTGGC,2.73,2.02,0.439,0.354,0.382,1.76,4.64,0.401,-0.285,2.15
ACTTACGGGTCAACGAGGTTATCGCACGCGTATA,4.15,4.2,2.65,1.38,3.14,5.58,4.21,5.88,0.958,4.4
CCTATTAGTTGACCATAAGGGCAAGCGAAGCTCG,0.132,0.158,-0.0196,0.32,1.47,0.536,0.56,0.913,1.9,1.65
CCTTACGGGTGACGAGGTTATAGCACGACGAGCG,1.91,2.65,0.21,-0.275,1.21,0.931,-0.0569,1.52,0.128,1.1
CTCGAAAGGTCGGTTGAGGTGAGTTTACGGATAA,1.08,0.924,-0.565,-0.36,0.854,3.83,0.588,2.16,-0.143,3.09
GCATATAGGTAATACAAGGTGGAAGTCCGATTGT,4.14,2.47,1.2,0.302,-0.138,0.192,0.041,0.731,0.593,0.0105
CAAACTAGGTAACAGAGGTCAAAGTCCGTGCGTA,6.99,6.88,1.9,1.28,4.37,6,3.25,6.67,1.62,4.11
TCATATAGGTAAATGCTAGGTGAAAGTTCGATCT,3.99,3.4,1.55,1.1,1.29,1.17,0.91,1.61,1.71,0.871
GTTAGTTGGTCAGTAAAAGGTCACACACCGGTCG,2.02,3.66,1.57,0.79,5.74,5.26,1.74,6.27,3.99,4.39
TGAATGAGGTTAAAAGATCAGGGAACGTTGCAAA,1.14,2.17,0.743,0.45,0.137,1.26,0.0168,2.04,0.336,1.72
ACTTACTGGTCAACGAGGTTATAGCACGCGTATA,1.29,1.65,1.75,1.91,1.38,1.89,0.901,2.03,1.23,2.09
ACAGAGAGGTGAGTGAAGGTAACTCAGCTGGACG,1.71,1.65,0.674,-0.716,0.508,0.337,0.0847,0.565,0.175,1.48
ATGTGTAGGTTAAGGGTCATTCAGGTTGGTTCGC,3.87,5.47,1.46,1.87,4.52,5.44,4.53,6.37,3.77,3.91
AGTCAAAGTTCAGGACAAGGTAACGTAAAGCACG,-0.163,2.21,1.02,0.792,2.91,3.12,1.58,3.09,1.2,4.38
TAGCCCAGGTCATGGGCCAGTATACCACGCGAAC,0.271,2.71,0.391,-0.431,0.53,2.24,-0.39,2.96,0.0198,3.78
GCTTACGGGTCAAAGGTTCTAGCATGAATAGAAT,5.13,5.05,0.842,0.712,1.45,4,0.0267,5.93,0.382,3.82

# Source: the supplement of paper PMC6555819
